Screening data: PubChem BioAssay, National Center for Advancing Translational Sciences (NCATS)
An excerpt weighted towards active compounds, which were near 8.1% of everything screened.
SW480 rereplic – A quantitative high throughput screen for small molecules that induce DNA re-replication in SW480 colon adenocarcinoma cells | SW480 DNA re-replication, Hoechst DNA content imaging, 48 h | Potency, µM (top dose mostly 46.1 µM), for inactives: at the highest dose re-replication activation, actives largely listed as activators | 340,000 tested, 1.8% active | AID 624297, 2012; note: % of control where 0% means no effect; nearly all actives have a fitted effect of over 55% in size
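Image-based read-out: total Hoechst fluorescence of nuclei (405 nm excitation, 500-530 nm emission), with hits raising the fraction of high-intensity nuclei. SW480 colon cells incubated 48 hr with compounds at 37 C.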
MCF10A rerep – A quantitative high throughput screen for small molecules that induce DNA re-replication in MCF 10a normal breast cells; MCF 10A DNA re-replication, Hoechst nuclear intensity, 48 h; Potency, µM (titrated, usually from 46.1 µM), inactives show at the highest dose activity, positive = re-replication, actives largely listed as activators; 350,000 tested, 2.9% active; note: % of control where 0% means no effect; nearly all actives have a fitted effect of over 50% in size
KB-V1 cytotox – qHTS assay for MDR1-selective chemotherapeutics: Primary screen using the drug-selected MDR subline cells KB-V1 | 400,000 tested, 3.4% active | KB-V1 MDR cells viability, CellTiter-Glo, 72 h | Potency, µM (top dose mostly 46.1 µM), actives largely listed as cytotoxic; note: % is set by controls: 0 for no effect and ±100 for the full control effect; nearly all actives have a fitted effect of over 60% in size
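qHTS viability screen in drug-selected KB-V1 MDR cells: 72 h compound treatment at 37 degrees C, ATP luminescence end point.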
KB-3-1 tox – qHTS assay for MDR1-selective chemotherapeutics: Primary screen using the parental adenocarcinoma cell KB-3-1 | KB-3-1 viability, CellTiter-Glo ATP luminescence, 72 h | Potency, µM (highest dose often 46.1 µM), hits mostly cytotoxic | 400,000 tested, 1.4% active | AID 1347075, 2019; note: % is set by controls: 0 for no effect and ±100 for the full control effect; nearly all actives have a fitted effect of over 60% in size
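Cytotoxicity measured as CellTiter-Glo luminescence after 72 h at 37 C. Compound titrations were pinned onto drug-naive KB-3-1 parental adenocarcinoma cells grown in DMEM with 10% FBS, and normalized data fitted to concentration-response curves.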
ELG1 repair inh – qHTS screen for small molecules that inhibit ELG1-dependent DNA repair in human embryonic kidney (HEK293T) cells expressing luciferase-tagged ELG1 | HEK293T ELG1-luciferase reporter, luminescence, 16 h; DNA damage induced by 5-fluorouridine | Potency, µM (doses to about 46.1 µM), for the others: top-dose activity change, negative = inhibition, most hits filed as inhibitors | 330,000 tested, 2.3% active | AID 504467, 2011; note: % is set by controls: 0 for no effect and ±100 for the full control effect; nearly all actives have a fitted effect of over 55% in size
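Step one: seed 2,000 cells per well. Step two: pin-transfer compound or DMSO alongside 5-fluorouridine. Step three: incubate 16 hr, 37 °C, 5% CO2. Step four: add ONE-Glo, wait 30 min, read luminescence.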
* hit, by the source's call; i = inactive; ? = inconclusive; . = no result shown; ! = not active in a repeat; [ ] = remark or other dose. Calls come from the whole dose curve; as a rule, active = well fitted curve in the direction sought with a large enough effect; inconclusive = small, poorly fitted or top-dose-only effect, or another doubt; inactive = no such curve, though single readings can be large; an effect the other way counts as inactive or inconclusive. Potency is the fitted concentration of half-maximal effect.

SMILES	SW480 rereplic	MCF10A rerep	KB-V1 cytotox	KB-3-1 tox	ELG1 repair inh
CC(C)(C)n1c(O)c2n(c1=O)Cc1ccccc1N=C2c1ccccc1	.	.	i	i	.
Cc1ccc(NC(=O)COc2ccccc2C(=O)Nc2ccccc2)cc1Cl	-5%	-2%	i	i	16µM*
Cc1ccc(NC(=O)CC2=NC(=O)C(CC(=O)Nc3ccccc3F)S2)cc1 (stereo not given)	?	2%	i	i	15%
N#Cc1c(C(F)(F)F)cc(-c2cccs2)nc1SCC(=O)O	-3%	0%	i	i	5%
CCn1c(SCC(=O)N(C)C2CCCCC2)nc2cc(S(N)(=O)=O)ccc21	-10%	-4%	i	i	-3%
CC(=O)c1ccc(NS(=O)(=O)c2ccc3ccccc3c2)cc1	-11%	7%	16µM*	i	-3%
COc1ccc(NS(=O)(=O)c2cc(NC(=O)/C=C/c3ccccc3OC)ccc2N2CCCCC2)cc1	-4%	14%	5.2µM*	i	1%
O=C(NCC(c1ccc(F)cc1)N1CCOCC1)c1ccc([N+](=O)[O-])o1 (stereo not given)	10µM*	18µM*	?	?	?
C=CCOc1ccc(CN(C)c2ccc(S(=O)(=O)N3CCN(C)CC3)cc2[N+](=O)[O-])cc1	3%	?	8.2µM*	?	-15%
CCOc1cc(NC(=O)CC(C)C)c(OCC)cc1NC(=O)CCn1nnc2ccccc21	-2%	-2%	4.1µM*	?	1%
Cc1ccc2[nH]c(=O)c3cc(C(=O)N4CCN(C(=O)c5ccco5)CC4)sc3c2c1	-1%	-5%	i	i	16µM*
O=S(=O)(Nc1nc(CN2CCOCC2)nc2sc3c(c12)CCCC3)c1cc(F)ccc1F	3%	2%	10µM*	i	1%
CCOC(=O)C1=C(C)Nc2sc(C(=O)c3ccc(F)cc3)c(N)c2C1c1ccc(C(=O)OC)cc1 (stereo not given)	16µM*	2.6µM*	i	i	5.2µM*
CCCCCCC1CCC(C(=O)NC(CCSC)C(=O)NC(C(=O)OC)C(C)C)CC1 (stereo not given)	17%	7.3µM*	i	i	13%
COc1cccc(C(=O)CSc2nc3ccccc3n2CC(=O)N2CCOCC2)c1	-1%	4%	21µM*	i	9%
CCOC(=O)/C(=N/Nc1ccccc1)c1csc(Nc2ccccc2)n1	?	?	?	i	?
CCN1CCN(c2nc(-c3ccccc3Cl)nc3ccccc23)CC1	-13%	1%	i	i	?
O=C(Nc1cc(=O)[nH]c(=O)[nH]1)c1cc(Cl)ccc1Cl	21µM*	?	?	4.1µM*	?
Cn1c(=O)c2c(nc(N3CCCC3)n2CC(O)CO)n(C)c1=O (stereo not given)	0%	5%	i	i	6%
O=C(Cn1ncc2c3ccccc3n(Cc3cccc(Cl)c3)c2c1=O)NCCC1=CCCCC1	.	.	i	i	.
Cc1[nH]n(-c2ccccc2)c(=O)c1C=Nc1cccc2cccnc12	?	9%	18µM*	?	?
CC(=O)NC(CSC(CC(=O)c1ccco1)c1ccc(C)cc1)C(=O)O (stereo not given)	?	21µM*	i	i	?
CC(C)(C)c1ccc(NC(=O)C2CCCN(c3cnccn3)C2)cc1 (stereo not given)	?	12%	i	i	6%
CN(C)c1ccc(/C=C2/CCc3ccccc32)cc1	.	.	i	i	.
O=C(Nc1ccccc1Cl)C1CCN(c2nc3ccccc3nc2C(F)(F)F)CC1	.	.	i	i	.
COc1ccc(C(=O)Nc2ccc(C)c(S(=O)(=O)N3CCCCCC3)c2)cc1	0%	?	?	?	?
